# Compound activity from PubChem BioAssay.
# This is a sample that favours compounds with a hit; in the whole collection about 3.9% have one here.
# TROY signal inh: inhibitors of TROY-dependent NF-kB signaling; Q293 LMP1-TROYcd NF-kB luciferase reporter, 4 h; inhibition, % at 10 µM; 360,000 compounds, 0.98% hits; AID 1347056;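 active = compounds whose plate-normalised and pattern-corrected inhibition of the luciferase reporter signal at the single screening dose is 50% or more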
# HSP90 inh: blocks HSP90-mediated luciferase refolding in reticulocyte lysate; Rabbit reticulocyte lysate, luciferase refolding luminescence, 3 h; inhibition, % at 5.6 µM; 290,000 compounds, 0.91% hits; AID 1789;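 active = inhibition above the screen-wide mean plus 3 SD, computed separately per campaign, cut at about 16% in these data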;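 note: 0% = DMSO wells and 100% = 60 µM geldanamycin wells; inhibitors lower the luminescence because luciferase stays unfolded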
# TWEAK-Fn14 inh: inhibitors of TWEAK-Fn14 interaction signaling | TWEAK-stimulated Fn14 reporter cells, luciferase luminescence, 8 h | inhibition, % at 10 µM | 360,000 compounds, 2% hits | AID 1159606; in the data active = inhibition above about 50%
# aSyn 5UTR inh: MLPCN primary screen, SNCA 5' untranslated region; alpha-synuclein 5'UTR reporter, inhibitor activity; inhibition, % (tested at 7.5 µM); 300,000 compounds, 0.82% hits; AID 1813; in the data active = inhibition above about 60%;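 note: H4 neuroglioblastoma cells stably carrying SNCA 5'UTR luciferase fusion; 0% = DMSO wells and 100% = positive control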
# HIF-2a inh: inhibitors of HIF-2a; 786-0 RCC cells HIF-2a reporter, luciferase luminescence, overnight; inhibition, % at 18.8 µM; 360,000 compounds, 0.72% hits; AID 624352;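 active = inhibition of the luminescence signal of 40% or more relative to plate controls, in a single-dose primary screen at 18.75 µM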
# TRAIL sens C8: sensitizes caspase-8 expressing cells to TRAIL; NB7+C8 cells + TRAIL, ATPlite viability luminescence; inhibition (viability loss, TRAIL sensitization), % at 10 µM; 360,000 compounds, 1% hits;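 active = compounds causing at least 50% loss of cell viability in the single-dose screen, relative to plate controls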
# Mdm2-MdmX confirm: confirmation of inhibitors of human Mdm2/MdmX interaction, set 2; shares compounds with HIF-2a inh; SaOS-2 split-luciferase Mdm2/MdmX complementation, luminescence; inhibition, % at 8 µM; 740 compounds, 99% hits;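 active = mean inhibition of the luminescence signal across two replicates at or above 26 percent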
# HIF-2a inh conf: confirmation of HIF-2a inhibitors; 1,800 compounds, 56% hits; shares compounds with HIF-2a inh; inhibition, % at 18.8 µM; 786-0 RCC cells, HIF-2a luciferase reporter luminescence, overnight;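 active = mean inhibition across four replicates of at least 40 percent at the single tested concentration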
# HIF-1a counter: counter-screen for HIF-2a inhibitors: HIF-1a inhibition in MiaPaCa-2 cells; MiaPaCa-2 HIF-1a luciferase reporter, desferoxamine, overnight; shares compounds with HIF-2a inh; inhibition, % at 18.8 µM; AID 651589; 1,800 compounds, 72% hits;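 active = mean inhibition of the reporter signal across four replicates at the single tested dose of 50% or more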
# Active calls of the source: *; x = no result given.
SMILES,TROY signal inh,HSP90 inh,TWEAK-Fn14 inh,aSyn 5UTR inh,HIF-2a inh,TRAIL sens C8,HIF-2a inh conf,HIF-1a counter,others
CCc1ccc(NC(=O)c2n[nH]c(=O)c3ccccc23)cc1,-26,0,-22,-84,-323,4,x,x,
Cc1ccccc1C(=O)N1CCN(c2ccc(NC(=O)c3ccc4c(c3)OCCO4)cc2)CC1,46,3,73*,20,60*,44,14,72*,
CC1=C(C(=O)OCc2ccc3c(c2)OCO3)C(c2cccc([N+](=O)[O-])c2)NC(=O)N1 (stereo not drawn),49,-4,75*,32,23,-7,x,x,Mdm2-MdmX confirm=74*
Cc1nc2cc(-c3cccc(F)c3)nn2c(C)c1CCC(=O)NC(C)CCc1ccco1 (stereo not drawn),9,3,67*,51,73*,4,82*,72*,
CCOC(=O)c1c(C)[nH]c(C(=O)Nc2ccc(NC(C)=O)cc2)c1C,-5,2,6,89*,88*,0,96*,84*,
CCNC(=O)NC(=O)C(C)OC(=O)CCCSc1nc2ccccc2s1 (stereo not drawn),39,2,59*,41,68*,1,86*,68*,
CC(=O)Nc1cc(-c2nn(C)c(=O)c3ccccc23)ccc1N1CCOCC1,-11,14,4,15,6,5,x,x,
CCOC(=O)c1cc2c(=O)n3cccc(C)c3nc2n(CCOC)c1=NC(C)=O,12,-7,-36,-1,18,-12,x,x,
COc1ccc(-c2cc(=O)oc3cc(OC(C)C(=O)NC4CC4)ccc23)cc1 (stereo not drawn),-17,-1,-9,38,11,4,x,x,
C=CCN(CC=C)Cc1cc(=O)oc2cc(C)cc(C)c12,-6,x,-5,x,-21,-11,x,x,
CSc1ncccc1C(=O)OC(C)C(=O)Nc1cccc(S(=O)(=O)N2CCOCC2)c1 (stereo not drawn),3,x,-16,x,15,7,x,x,
CCCCCC(=O)N1C[C@@H](n2cc(COC(=O)c3ccccc3)nn2)[C@H](O)C[C@@H]1c1ccc(C)cc1,5,x,-10,x,9,-10,x,x,
COc1ccccc1[C@@]1(C)ON(c2ccccc2C(F)(F)F)C1=O,11,x,35,x,66*,29,24,101*,
COc1ccc(-c2nc3c4ccccc4ccn3c2Cc2ccsc2)cc1OC,-33,x,-24,x,-161,-1,x,x,
COc1c(Cl)cc(Cl)cc1/C=C/C(=O)c1ccc(NC(=O)c2cccs2)cc1,3,-2,79*,-115,87*,-14,-97,107*,Mdm2-MdmX confirm=99*
Cc1cccc(C)c1C(O)c1ncc(-c2cccc3ccccc23)[nH]1 (stereo not drawn),-7,x,2,x,18,14,x,x,
CN1CCN(C2CN(Cc3cn(Cc4ccccc4)nn3)S(=O)(=O)C2)CC1 (stereo not drawn),4,x,16,x,-9,-19,x,x,
Nc1c(Cl)cnn(-c2ccccc2)c1=O,-6,x,14,13,-4,-13,x,x,
O=C1CCC(C(=O)OCC(=O)c2c[nH]c3ccccc23)=NN1,2,-2,13,-25,18,8,x,x,
CC(=O)OCCCNc1cc(Sc2ccc(Cl)cc2)c2nonc2c1[N+](=O)[O-],51*,-5,79*,8,79*,37,-9,97*,
CCCc1cc2c(cc1N(C)S(=O)(=O)c1ccccc1)OCO2,-2,x,17,x,20,17,x,x,
Cn1cc([N+](=O)[O-])c(C(=O)Nc2cc(Oc3ccccc3)cc([N+](=O)[O-])c2)n1,12,7,43,12,95*,-4,63*,108*,
Cc1nn(-c2ccccn2)c2c1C(c1c(F)cccc1Cl)C1=C(N2)c2ccccc2C1=O (stereo not drawn),x,5,x,20,x,x,x,x,
COc1ccc(C(=O)Nc2ccc(N3CCN(C)CC3)cc2)cc1,-42,-3,14,-165,-220,6,x,x,
C=C1/C=C(\C)C(C)(O)CC(O)CC(=O)C(O)C(O)C(C)CC(C)OC(=O)/C(C)=C/CC/C=C/C(OC)C(O)CC(C)C1 (stereo not drawn),17,x,17,x,11,6,x,x,
SMILES,TROY signal inh,HSP90 inh,TWEAK-Fn14 inh,aSyn 5UTR inh,HIF-2a inh,TRAIL sens C8,HIF-2a inh conf,HIF-1a counter,others
O=C(NC12CC3CC(CC(C3)C1)C2)c1ccc([N+](=O)[O-])o1,-5,0,21,-200,65*,7,11,96*,
Cn1nnnc1Sc1ncnc2scc(-c3cccs3)c12,x,x,x,x,x,x,x,x,Mdm2-MdmX confirm=103*
CCn1c(=O)c([N+](=O)[O-])c(NCCN(C)C)c2ccccc21,-2,5,9,14,13,2,x,x,
FC(F)(F)c1cnc(NNC(=S)Nc2ccccc2)c(Cl)c1,7,x,15,x,45*,-1,61*,13,
COc1ccccc1C1CC(c2cccs2)=Nc2ccccc2S1 (stereo not drawn),-15,11,-7,-46,-119,0,x,x,
CC(C)C[C@@H](CN)NC(=O)c1nc[nH]c1C(=O)N[C@@H](CC(C)C)C(=O)CNC[C@H](C)NC(=O)c1nc[nH]c1C(=O)N[C@@H](C)C(=O)O,-16,x,6,x,9,-15,x,x,
CCCCCCCCCCCCCCCC[N+](C)(C)CCl,3,x,-27,x,54*,90*,39,75*,
CCNC(=O)NC(=O)COC(=O)CCCSc1nc2ccccc2s1,26,4,37,19,60*,5,86*,60*,
CN(C)CCCNC(=O)/C(=C\c1ccc(-c2ccc(Br)cc2)o1)NC(=O)c1ccccc1,-21,-4,-70,4,41*,6,-8,106*,
O=C(Nc1ccc(Cl)cc1)c1ccc2c(c1)OCO2,-33,10,23,-84,-164,36,x,x,
COc1ccc(N(C(=O)CCl)C(C(=O)NCCc2ccccc2)c2cccs2)cc1 (stereo not drawn),-17,6,60*,-16,96*,98*,98*,107*,
O=C1C=CC(=O)N1c1cccc(-c2ccccc2)c1,-29,5,-9,6,76*,5,68*,40,
CC1CCCCC1NC(=O)/C(C#N)=C/c1ccccc1F (stereo not drawn),30,-2,70*,-1,88*,12,81*,106*,
